# Laboratory results as given in article PMC7862700, “An all-to-all approach to the identification of sequence-specific readers for epigenetic DNA modifications on cytosine”.
# What was measured:
# Assay in all cases: DAPPL (digital affinity profiling via proximity ligation, sequencing); 10 mM Tris-HCl pH 7.5, 50 mM NaCl, 1 mM DTT, 4% glycerol, room temperature, 30 min; GST-TFs on glutathione beads, 16-mer random dsDNA library, 0.1% formaldehyde crosslink after washing; high values mean tight binding
# Settings in all cases: protein: recombinant; tags: N-terminal GST; dsDNA, one strand shown
# FLI1 = biological target: T1, FLI1 (Homo sapiens, UniProt Q01543 1-452)
# T1 sequence: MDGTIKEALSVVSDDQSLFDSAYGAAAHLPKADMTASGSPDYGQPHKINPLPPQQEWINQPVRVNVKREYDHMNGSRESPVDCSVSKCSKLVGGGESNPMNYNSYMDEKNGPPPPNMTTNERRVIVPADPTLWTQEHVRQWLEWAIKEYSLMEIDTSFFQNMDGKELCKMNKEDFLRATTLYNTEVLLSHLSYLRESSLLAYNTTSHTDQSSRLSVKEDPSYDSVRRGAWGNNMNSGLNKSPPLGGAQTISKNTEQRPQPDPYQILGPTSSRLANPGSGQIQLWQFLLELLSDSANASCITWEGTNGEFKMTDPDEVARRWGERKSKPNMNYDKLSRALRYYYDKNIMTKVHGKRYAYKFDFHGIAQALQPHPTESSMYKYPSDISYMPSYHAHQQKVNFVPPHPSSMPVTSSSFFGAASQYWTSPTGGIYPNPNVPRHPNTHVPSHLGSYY
# How it was run: (§1)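 Human transcription factors carrying a GST fusion were produced in yeast, bound to glutathione beads, tagged with DNA barcodes and pooled together with a tag-only sample. Each pool was held with 200 nmole of a random double-stranded 16-mer DNA library in Tris/NaCl/DTT/glycerol buffer for 30 min at room temperature, then washed, crosslinked in 0.1% formaldehyde, proximity-ligated with BsaI/T4 ligase (1 h, 37 °C), PCR-amplified and sequenced on an Illumina NextSeq500. Binding signal is the read frequency of each hexamer for a given factor divided by its frequency in the tag-only sample.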
# ELK1 = biological target: T2, ELK1 (Homo sapiens, UniProt P19419 1-428)
# T2 sequence: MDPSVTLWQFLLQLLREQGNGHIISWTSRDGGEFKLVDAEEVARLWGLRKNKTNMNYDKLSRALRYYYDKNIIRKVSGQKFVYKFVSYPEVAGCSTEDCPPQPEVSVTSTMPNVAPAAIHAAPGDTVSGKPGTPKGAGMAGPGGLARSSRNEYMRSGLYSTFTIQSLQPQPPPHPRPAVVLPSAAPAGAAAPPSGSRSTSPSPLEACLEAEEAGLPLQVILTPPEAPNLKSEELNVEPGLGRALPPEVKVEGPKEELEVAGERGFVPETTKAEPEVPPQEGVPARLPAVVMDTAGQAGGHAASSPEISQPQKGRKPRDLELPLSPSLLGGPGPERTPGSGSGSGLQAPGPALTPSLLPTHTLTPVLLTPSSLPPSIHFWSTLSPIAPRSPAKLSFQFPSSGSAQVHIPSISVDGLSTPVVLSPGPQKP
# How it was run: as §1
# GABPA = biological target: T3, GABPA (Homo sapiens, UniProt Q06546 1-454)
# T3 sequence: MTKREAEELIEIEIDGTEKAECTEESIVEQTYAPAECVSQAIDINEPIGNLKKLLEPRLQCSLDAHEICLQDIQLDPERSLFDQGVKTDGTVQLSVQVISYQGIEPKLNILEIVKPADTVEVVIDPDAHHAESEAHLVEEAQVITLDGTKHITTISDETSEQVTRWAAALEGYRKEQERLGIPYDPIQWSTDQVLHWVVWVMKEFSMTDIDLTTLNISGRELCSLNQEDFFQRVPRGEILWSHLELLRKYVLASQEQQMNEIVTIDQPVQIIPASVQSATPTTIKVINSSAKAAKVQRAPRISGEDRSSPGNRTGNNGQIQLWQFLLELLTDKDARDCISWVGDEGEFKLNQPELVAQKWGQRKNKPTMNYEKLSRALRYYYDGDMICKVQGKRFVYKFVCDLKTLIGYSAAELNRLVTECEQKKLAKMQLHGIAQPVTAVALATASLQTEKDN
# How it was run: as §1
# ERG = biological target: T4, ERG (Homo sapiens, UniProt P11308 1-479)
# T4 sequence: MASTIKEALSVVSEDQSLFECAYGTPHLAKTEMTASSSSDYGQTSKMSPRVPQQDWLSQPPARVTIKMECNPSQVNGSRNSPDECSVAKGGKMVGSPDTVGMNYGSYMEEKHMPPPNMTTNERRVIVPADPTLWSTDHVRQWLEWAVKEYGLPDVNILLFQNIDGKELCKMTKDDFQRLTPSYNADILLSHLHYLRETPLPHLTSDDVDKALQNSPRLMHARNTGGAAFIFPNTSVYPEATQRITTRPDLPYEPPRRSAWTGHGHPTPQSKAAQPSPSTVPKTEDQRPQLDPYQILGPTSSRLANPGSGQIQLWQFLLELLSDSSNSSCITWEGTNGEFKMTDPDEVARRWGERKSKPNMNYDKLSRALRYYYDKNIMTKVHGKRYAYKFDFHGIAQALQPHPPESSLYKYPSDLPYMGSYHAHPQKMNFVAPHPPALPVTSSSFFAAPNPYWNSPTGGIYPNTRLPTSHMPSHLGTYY
# How it was run: as §1
# ELF1 = ELF1 (Homo sapiens, UniProt P32519 1-619)
# ELF1, sequence (P32519 whole entry): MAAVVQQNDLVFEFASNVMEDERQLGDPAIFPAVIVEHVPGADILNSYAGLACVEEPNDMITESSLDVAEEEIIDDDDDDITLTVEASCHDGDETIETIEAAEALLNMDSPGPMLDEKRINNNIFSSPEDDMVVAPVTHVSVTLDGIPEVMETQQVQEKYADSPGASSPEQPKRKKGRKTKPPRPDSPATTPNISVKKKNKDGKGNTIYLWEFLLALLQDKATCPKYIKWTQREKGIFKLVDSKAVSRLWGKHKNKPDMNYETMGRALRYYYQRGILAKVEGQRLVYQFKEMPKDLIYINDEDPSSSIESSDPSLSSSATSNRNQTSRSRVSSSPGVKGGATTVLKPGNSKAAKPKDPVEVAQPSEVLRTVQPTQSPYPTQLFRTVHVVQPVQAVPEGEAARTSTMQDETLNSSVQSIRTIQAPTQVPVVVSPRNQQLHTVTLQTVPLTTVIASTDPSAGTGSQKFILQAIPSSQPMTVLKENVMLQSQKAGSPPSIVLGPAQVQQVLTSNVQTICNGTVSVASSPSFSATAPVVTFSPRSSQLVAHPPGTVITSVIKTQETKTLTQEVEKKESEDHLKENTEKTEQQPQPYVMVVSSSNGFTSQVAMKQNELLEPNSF
# How it was run: as §1
# EHF = biological target: T5, EHF (Homo sapiens, UniProt Q9NZC4 1-300)
# T5 sequence: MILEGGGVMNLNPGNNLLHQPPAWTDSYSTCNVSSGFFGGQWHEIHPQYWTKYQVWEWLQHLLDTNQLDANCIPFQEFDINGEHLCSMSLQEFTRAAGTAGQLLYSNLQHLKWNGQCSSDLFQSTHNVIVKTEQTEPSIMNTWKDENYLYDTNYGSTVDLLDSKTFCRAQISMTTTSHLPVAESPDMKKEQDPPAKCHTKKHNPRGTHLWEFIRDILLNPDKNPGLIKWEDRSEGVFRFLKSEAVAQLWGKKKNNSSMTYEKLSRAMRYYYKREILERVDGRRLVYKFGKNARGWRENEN
# How it was run: as §1
# SPI1 = SPI1 (Homo sapiens, UniProt P17947 1-270)
# How it was run: as §1
# SPIB = SPIB (Homo sapiens, UniProt Q01892 1-262)
# SPIB, sequence (Q01892 whole entry): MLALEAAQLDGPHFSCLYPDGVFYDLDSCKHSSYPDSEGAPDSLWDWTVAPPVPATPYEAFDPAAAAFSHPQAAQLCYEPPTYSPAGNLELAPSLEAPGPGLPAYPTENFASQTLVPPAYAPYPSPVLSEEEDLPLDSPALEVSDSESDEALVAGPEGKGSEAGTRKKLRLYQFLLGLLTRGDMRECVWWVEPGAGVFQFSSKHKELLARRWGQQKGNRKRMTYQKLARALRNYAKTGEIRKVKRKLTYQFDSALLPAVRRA
# How it was run: as §1
# ELK3 = biological target: T6, ELK3 (Homo sapiens, UniProt P41970 1-407)
# T6 sequence: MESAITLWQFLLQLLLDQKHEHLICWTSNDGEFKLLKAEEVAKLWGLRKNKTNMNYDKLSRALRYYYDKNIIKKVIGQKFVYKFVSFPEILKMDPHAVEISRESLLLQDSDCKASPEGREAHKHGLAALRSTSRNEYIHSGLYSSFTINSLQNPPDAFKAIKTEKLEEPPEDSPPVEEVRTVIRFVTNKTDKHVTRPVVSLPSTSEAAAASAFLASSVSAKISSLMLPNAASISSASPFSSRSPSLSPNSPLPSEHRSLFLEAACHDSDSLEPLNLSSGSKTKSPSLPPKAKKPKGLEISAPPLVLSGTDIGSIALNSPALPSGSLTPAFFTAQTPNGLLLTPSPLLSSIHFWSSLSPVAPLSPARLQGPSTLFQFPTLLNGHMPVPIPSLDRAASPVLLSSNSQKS
# How it was run: as §1
Sequence,binding signal (FLI1),binding signal (ELK1),binding signal (GABPA),binding signal (ERG),binding signal (ELF1),binding signal (EHF),binding signal (SPI1),binding signal (SPIB),binding signal (ELK3)
ACCTTA,"1.34 fold enrichment (6-mer frequency, TF over GST control)","1.24 fold enrichment (6-mer frequency, TF over GST control)","1.19 fold enrichment (6-mer frequency, TF over GST control)","1.3 fold enrichment (6-mer frequency, TF over GST control)","1.2 fold enrichment (6-mer frequency, TF over GST control)","1.24 fold enrichment (6-mer frequency, TF over GST control)","1.24 fold enrichment (6-mer frequency, TF over GST control)","1.21 fold enrichment (6-mer frequency, TF over GST control)","1.13 fold enrichment (6-mer frequency, TF over GST control)"
ATATCC,"2.59 fold enrichment (6-mer frequency, TF over GST control)","2.88 fold enrichment (6-mer frequency, TF over GST control)","2.45 fold enrichment (6-mer frequency, TF over GST control)","3.33 fold enrichment (6-mer frequency, TF over GST control)","2.56 fold enrichment (6-mer frequency, TF over GST control)","2.58 fold enrichment (6-mer frequency, TF over GST control)","2.43 fold enrichment (6-mer frequency, TF over GST control)","2.82 fold enrichment (6-mer frequency, TF over GST control)","2.72 fold enrichment (6-mer frequency, TF over GST control)"
ATTTCG,"1.24 fold enrichment (6-mer frequency, TF over GST control)","1.25 fold enrichment (6-mer frequency, TF over GST control)","1.29 fold enrichment (6-mer frequency, TF over GST control)","1.25 fold enrichment (6-mer frequency, TF over GST control)","1.3 fold enrichment (6-mer frequency, TF over GST control)","1.35 fold enrichment (6-mer frequency, TF over GST control)","1.29 fold enrichment (6-mer frequency, TF over GST control)","1.37 fold enrichment (6-mer frequency, TF over GST control)","1.21 fold enrichment (6-mer frequency, TF over GST control)"
AAATCT,"1.28 fold enrichment (6-mer frequency, TF over GST control)","1.21 fold enrichment (6-mer frequency, TF over GST control)","1.23 fold enrichment (6-mer frequency, TF over GST control)","1.31 fold enrichment (6-mer frequency, TF over GST control)","1.3 fold enrichment (6-mer frequency, TF over GST control)","1.2 fold enrichment (6-mer frequency, TF over GST control)","1.14 fold enrichment (6-mer frequency, TF over GST control)","1.29 fold enrichment (6-mer frequency, TF over GST control)","1.22 fold enrichment (6-mer frequency, TF over GST control)"
CTCGTC,"1.49 fold enrichment (6-mer frequency, TF over GST control)","1.27 fold enrichment (6-mer frequency, TF over GST control)","1.51 fold enrichment (6-mer frequency, TF over GST control)","1.37 fold enrichment (6-mer frequency, TF over GST control)","1.36 fold enrichment (6-mer frequency, TF over GST control)","1.36 fold enrichment (6-mer frequency, TF over GST control)","1.34 fold enrichment (6-mer frequency, TF over GST control)","1.39 fold enrichment (6-mer frequency, TF over GST control)","1.46 fold enrichment (6-mer frequency, TF over GST control)"
GTTCCT,"1.73 fold enrichment (6-mer frequency, TF over GST control)","1.69 fold enrichment (6-mer frequency, TF over GST control)","1.64 fold enrichment (6-mer frequency, TF over GST control)","1.86 fold enrichment (6-mer frequency, TF over GST control)","1.72 fold enrichment (6-mer frequency, TF over GST control)","1.73 fold enrichment (6-mer frequency, TF over GST control)","2.34 fold enrichment (6-mer frequency, TF over GST control)","1.84 fold enrichment (6-mer frequency, TF over GST control)","1.77 fold enrichment (6-mer frequency, TF over GST control)"
TTTTTC,"1.21 fold enrichment (6-mer frequency, TF over GST control)","1.15 fold enrichment (6-mer frequency, TF over GST control)","1.32 fold enrichment (6-mer frequency, TF over GST control)","1.14 fold enrichment (6-mer frequency, TF over GST control)","1.22 fold enrichment (6-mer frequency, TF over GST control)","1.23 fold enrichment (6-mer frequency, TF over GST control)","1.33 fold enrichment (6-mer frequency, TF over GST control)","1.14 fold enrichment (6-mer frequency, TF over GST control)","1.39 fold enrichment (6-mer frequency, TF over GST control)"
